NPR1 antag = Natriuretic polypeptide receptor (hNpr1) antagonism - Primary qHTS. 76,000 compounds, 1.6% hits. Potency, µM (series often up to 46.3 µM), without a hit: at the highest dose activity change, negative = inhibition, hits mostly inhibitors. Atrial natriuretic peptide receptor 1 (Homo sapiens), P16066. HEK293 hNpr1 GloSensor cGMP, ANP-stimulated luminescence; calls by dose curve; note: nearly all actives have a fitted effect of over 60% in size
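HEK293 cells stably expressing human Npr1 and cGMP GloSensor pGS-40F, loaded 2 h with 2% GloSensor reagent, given compound 30 min at room temperature. Luminescence read before and 20 min after 0.1 nM hNppA.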
HEK cytotox = Cytotoxic Profiling in HEK 293 Cell Line of Diverse Libraries Using Quantitative High-Throughput Screening | 94,000 compounds, 6.6% hits | Potency, µM (top dose mostly 115 µM), for the others: at the top dose activity change, negative = cytotoxicity, usual class: inhibitors | HEK 293 viability, ATP luminescence (CellTiter-Glo), 48-72 h; note: nearly all actives have a fitted effect of over 60% in size
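Read-out: CellTiter-Glo ATP luminescence. Cells: HEK 293, 250 cells/well. Exposure: 48 or 72 hr, 37 degree Celsius.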
FLuc inh = Firefly luciferase inhibition profiling of diverse chemical library using quantitative high-throughput screening. Luciferin 4-monooxygenase (Photinus pyralis), P08659. purified P. pyralis luciferase, luminescence, biochemical. Potency, µM (series often up to 115 µM), most hits filed as inhibitors. 76,000 compounds, 2.5% hits; note: nearly all actives have a fitted effect of over 65% in size
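Luminescence read by CCD imager after adding enzyme (10nM final) to wells holding compound, titrated in qHTS. Substrates 10uM each D-luciferin and ATP; buffer 50mM Tris acetate pH 7.5, 10mM Mg acetate, Tween-20, BSA.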
NIH3T3 tox = Cytotoxic Profiling in NIH 3T3 Cell Line of Diverse Libraries Using Quantitative High-Throughput Screening; NIH 3T3 viability, CellTiter-Glo ATP luminescence, 48-72 h; 94,000 compounds, 4.3% hits; Potency, µM (titrated, usually from 96.7 µM), inactives show at the highest dose activity change, negative = cytotoxicity, most hits filed as inhibitors; AID 1345082, 2018; note: nearly all actives have a fitted effect of over 55% in size
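Mouse fibroblast NIH 3T3 cells, 400 per well, received compound via pintool and were incubated for 48 or 72 hr prior to CellTiter-Glo ATP luminescence measurement.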
GPT2 inhibitor = Primary qHTS assay for inhibitors of Glutamate pyruvate transaminase 2 (GPT2); Recombinant GPT2, coupled pyruvate oxidase/HRP Amplex Red fluorescence; 100,000 compounds, 0.25% hits; Alanine aminotransferase 2 (Homo sapiens), Q8TD30; AID 1671188, 2021; Potency, µM (series often up to 57.7 µM), for inactives: top-dose activity change, negative = inhibition, most hits filed as inhibitors; note: nearly all actives have a fitted effect of over 60% in size
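Fluorescence read-out: pyruvate from GPT2 turnover coupled to pyruvate oxidase, HRP and Amplex Red (0.2mM ThPP, 0.2U/mL PO and HRP, 50uM Amplex final). Substrates 250uM a-KG, 2mM L-alanine; enzyme 10ng/uL; 30 min RT.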
An asterisk follows results filed as active; i = inactive; ? = inconclusive; · = no result given; ! = not confirmed by another sample; [ ] = another dose, or the depositor's remark. Hits are enriched below; roughly 10% of the tested compounds scored in any of these assays. Unless noted, calls come from the whole dose curve; as a rule, active = well fitted curve in the direction sought with a large enough effect; inconclusive = small, poorly fitted or top-dose-only effect, or another doubt; inactive = no such curve, though single readings can be large; an effect the other way counts as inactive or inconclusive. % is set by controls: 0 for no effect and ±100 for the full control effect; potency is the fitted concentration of half-maximal effect.

SMILES	NPR1 antag	HEK cytotox	FLuc inh	NIH3T3 tox	GPT2 inhibitor
Cc1cc(C(=O)N2CCc3nn(Cc4ccccc4)c(=O)n3CC2)nn1C	1.8%	-8.3%	i	-11.1%	-0.5%
COc1ccc(Nc2ccnc(N3CCN(C(=O)C4CCCC4)CC3)n2)cc1	·	28.2µM*	·	?	i
CN(C)[S+](=O)([O-])c1ccc2c(c1)OCCN(Cc1ccccc1Cl)C2	-29.6%[70.6 µM]	?	i	56.2µM*	2.3%[88.5 µM]
CC(=O)c1cc(CN2CCOC(CCCc3ccccc3)C2)cs1 (centres undefined)	?	?	i	-26.8%	-5.4%
Cc1ccc(C(C(=O)O)N2CCC(C(=O)N3CCCC3)CC2)c(C)c1 (centres undefined)	4.6%	-28.0%	i	i	-1.6%
O=C(C1CCCN1Cc1ccc(-c2cncnc2)cc1)N1CCC(Cc2ccccc2)CC1 (centres undefined)	·	?	·	?	i
O=C(c1cc(-c2ccc(Cl)cc2Cl)c2cccn2n1)N1CCOCC1	·	?	·	?	i
O=C(NC1CCN(Cc2cccc(-c3ccc(F)cc3F)c2)CC1)c1ccncc1	·	31.6µM*	·	?	·
COCc1ccc2c(c1)c(OC(C)(C)C(=O)NC(C)C)nn2Cc1cccc(OC)c1	1.3%[70.6 µM]	?	i	?	-4.9%[88.5 µM]
C#CCNC[C@@H]1C=C(C)[C@H](Cc2nnc(Cc3c[nH]c4ccccc34)o2)C[C@H]1C(C)C	-12.7%[70.6 µM]	50.1µM*	i	?	1.7%[88.5 µM]
N#Cc1ccc(CNC(=O)[C@@H]2Cc3nc[nH]c3CN2Cc2ccc(C(F)(F)F)cc2)cc1	1.1%	-27.3%	i	-29.8%	i
Cc1ccc(C(=O)N2CCC(Cc3nc(C(C)C)no3)CC2)cc1C	?	?	i	44.7µM*	1.9%
COc1ccc(-n2nc(C3CCN(Cc4ccc(C(F)(F)F)cc4)CC3)[nH]c2=O)cc1	?	31.6µM*!	i	?	3.0%
CNC(=O)c1cccc(-c2ccc3c(N4CCOC[C@H]4C)nc(N4CCOC[C@H]4C)nc3n2)c1	·	·	·	·	-17.6%
C#CCNC(=O)C1CCCN1Cc1ccc(-c2cc(C)cc(C)c2)cc1 (centres undefined)	·	44.7µM*	·	?	-3.5%
CCc1ccc(CNC(=O)c2cc3n(n2)CC(c2ccc(Cl)cc2)OC3)cc1 (centres undefined)	?	?	i	39.8µM*	0.1%
C[S+](=O)([O-])N1CCC(Cn2ccc3c(N4CCOCC4)nc(-c4cccc5[nH]ncc45)cc32)CC1	-16.9%	?	i	10µM*	-1.9%
O=C(NCc1cccc(F)c1)C1CCCCN1Cc1ccc(-c2ccsc2)cc1 (centres undefined)	·	39.8µM*	·	28.2µM*	-13.7%
CCCNS(=O)(=O)c1ccc(C(=O)NCc2cc3n(n2)CCNC3)cc1	0.6%	i	i	-1.1%	i[11.5 µM]
COc1cccc(-c2ccc(CN3CCCC(NC(=O)c4ccccc4)C3)cc2)c1 (centres undefined)	·	22.4µM*	·	39.8µM*	i
COc1ccc(Nc2cc3c(cn2)CN(CCc2ccccc2)CCN3)cc1	-5.1%[70.6 µM]	31.6µM*	?	25.1µM*	4.7%[88.5 µM]
COC(=O)[C@H](Cc1cccc(C(=N)N)c1)[C@@H](C)NC(=O)c1ccc(-c2cc[n+]([O-])cc2)cc1	·	·	·	·	i
C1CCN2C[C@@H]3C[C@@H](CN4CCCC[C@@H]34)[C@H]2C1	·	·	·	·	i
COc1cccc(Nc2ccc3c(n2)C(C)(C(=O)NCc2cccs2)CN(C)C3)c1 (centres undefined)	-4.6%[70.6 µM]	?	i	?	-8.7%[88.5 µM]
CC(C)NC(=O)N1CCCC(c2noc(COc3ccccc3F)n2)C1 (centres undefined)	0.0%	-8.2%	i	-21.0%	i
Cc1nn(-c2ccccc2)c2c1C(C1CC1)N(C1CCN(Cc3cc(Cl)cc(Cl)c3)CC1)C2=O (centres undefined)	·	2.5%	·	-9.6%	·
